Measurements from PubChem BioAssay AID463173 (ICCB-Longwood Screening Facility, Harvard Medical School, 2010).
The campaign covered roughly 52,000 compounds. About 1,700 (3.3%) were called active. No stated cut-off is given here; in the data, active means survival mostly below about 52% (no sharp cut-off); inactive means mostly above about 56%. The sample as a whole holds a higher share of actives than the screen did.

test system: Wild type; test: S. aureus survival, RN4220 and DeltatarO strains – OD600, teichoic acid synthesis inhibitors, primary screen (AID 463173); settings: S. aureus RN4220 wild type/DeltatarO growth, OD600, 18 h, hits give low values, screened at 18.75 µg/mL (by protocol)

Structure (SMILES) | survival
Cc1cc(C)cc(NC(=O)CSc2nccn2-c2ccccc2)c1 | 135% (inactive)
CCC(Oc1ccc(F)cc1)C(=O)Nc1cc(-c2ccc(C)cc2)no1 (stereo not drawn) | 64% (inactive)
CC1CCCN(c2nc3nonc3nc2Nc2cccc(Cl)c2)C1 (stereo not drawn) | 0% (active)
Cc1cc(C(=O)NCc2ccccc2C)c2c(C)nn(-c3cccc(F)c3)c2n1 | 76% (inactive)
Cc1cc(C)cc(NC(=O)c2cccc3c2C(=O)N(C2CCCCC2)C3)c1 | 42% (inactive)
CCc1ccc(-n2nc3cc(C)c(NC(=O)c4cc(OC)cc(OC)c4)cc3n2)cc1 | 69% (inactive)
CCc1ccc(NC(=O)C2CCN(c3nn4cc(-c5ccc(OC)cc5)nc4s3)CC2)cc1 | 71% (inactive)
Cc1oc(-c2ccccc2F)nc1CSCC(=O)N1CCN(c2ccccc2)CC1 | 62% (inactive)
CCC(=O)N1c2ccc(S(=O)(=O)CCC(=O)Nc3ccc(Br)c(C)c3)cc2CC1C (stereo not drawn) | 87% (inactive)
COc1cccc(C(=O)Nc2cc3c(cc2C(=O)c2ccc(C)cc2)OCCO3)c1 | 71% (inactive)
CCOc1ccc(CN2CCC(C(=O)NCC3CCCO3)CC2)cc1OC (stereo not drawn) | 99% (inactive)
O=C(c1ccc2c(c1)N(Cc1ccccc1)C(=O)c1ccccc1S2(=O)=O)N1CCc2ccccc21 | 87% (inactive)
COc1ccc2cc(CNc3ccc(C)cc3)c(=O)n(CC(=O)Nc3ccc(C)cc3Cl)c2c1 | 74% (inactive)
CCCCOc1ccc(Cn2c(=O)sc3ccccc32)cc1 | -4% (active)
O=C(c1cccc(Cl)c1)N1CCC(c2nc3c(nnn3Cc3ccc(F)cc3F)c(=O)[nH]2)CC1 | 9% (active)
Cc1ccc2nc(-c3ccccc3F)c(Nc3ccc(Cl)cc3)n2c1 | 11% (active)
COc1ccc(-c2nn3c(-c4ccc(OC)cc4)nnc3c3ccccc23)cc1 | 73% (inactive)
O=C(Nc1ccc(NC(=O)c2cc3ccccc3o2)cc1)c1ccccc1 | 80% (inactive)
NC(=O)CSc1ncc2c(n1)-c1ccccc1N(Cc1cccc(F)c1)S2(=O)=O | 73% (inactive)
CCCC1=Nc2cc(C(=O)N3CCC(C)CC3)ccc2Sc2ccc(C)cc21 | 107% (inactive)
Cc1ccc(NS(=O)(=O)c2c(C(=O)N3CCC(C)CC3)c(C)n(C)c2C)cc1Cl | 131% (inactive)
CC(=O)c1cccc(NC(=O)Cn2c(=O)c(CNc3ccc(C)cc3)cc3cc4c(cc32)OCCO4)c1 | 77% (inactive)
CCc1cccc(NC(=O)CN(c2ccc(C)c(C)c2)S(=O)(=O)c2ccsc2C(=O)OC)c1 | -6% (active)
Cc1ccc(Cl)cc1N1CCN(C(=O)c2ccc3c(Cl)c4c(nc3c2)CCCC4)CC1 | 29% (inactive)

Structure (SMILES) | survival
O=C(Nc1nnc(S(=O)(=O)N2CCc3ccccc32)s1)c1ccccc1 | 19% (inactive)
Cc1ccc(C)c(N2CCN(C(=O)c3cn(CC(C)C)c(=O)c4c3c3ccccc3n4C)CC2)c1 | 17% (active)
Cn1nnc2c(N3CCN(c4ccccc4)CC3)ncnc21 | 88% (inactive)
CC1CCN(S(=O)(=O)c2ccc3c(c2)c(=O)c(C(=O)N2CCN(c4cccc(Cl)c4)CC2)cn3C)CC1 | 94% (inactive)
CCOC(=O)c1scc(-c2ccc(C)cc2)c1S(=O)(=O)Nc1ccc(F)c(F)c1 | 72% (inactive)
CC(=O)Nc1ccc(NS(=O)(=O)c2c(C(=O)N3CCCCCC3)c(C)n(C)c2C)cc1 | 65% (inactive)
COc1ccc(N2CCN(C(=O)c3ccc(CS(=O)(=O)c4ccc(Br)cc4)o3)CC2)cc1 | 132% (inactive)
Cc1ccc(NC(=O)c2ccc(CN3CC(=O)N4CCCCC4C3=O)cc2)cc1C (stereo not drawn) | 73% (inactive)
COc1ccc(-c2cnc(C)o2)cc1S(=O)(=O)Nc1ccc(C)c(F)c1 | 60% (inactive)
Cc1ccc(C)c(N2CCN(C(=O)C3CCN(c4nc(-c5ccc(C(C)C)cc5)no4)CC3)CC2)c1 | 87% (inactive)
CN(C)S(=O)(=O)c1ccc2c(c1)N(CC(=O)Nc1ccc(OC(F)(F)F)cc1)C(=O)CS2 | 71% (inactive)
CCOc1ccc(CNS(=O)(=O)c2c(C(=O)N3CCC(C)CC3)c(C)n(C)c2C)cc1OC | 71% (inactive)
CC(=O)Nc1cccc(NC(=O)CSc2ccc(-c3sc(-c4ccccc4)nc3C)nn2)c1 | 17% (active)
Cc1ccc2oc3c(c(=O)c2c1)C(c1cccc(O)c1)N(Cc1ccccc1Cl)C3=O (stereo not drawn) | 82% (inactive)
Cc1cccc(C)c1-n1ncc(C(=O)NCCN2CCN(C)CC2)c1C1CCN(C(=O)OC(C)(C)C)CC1 | 0% (active)
COC(=O)COc1ccc(S(=O)(=O)N2CCCCC2)cc1C | 117% (inactive)
CCN(C(=O)CSc1nc(-c2ccc(C(C)C)cc2)no1)c1cccc(C)c1 | 72% (inactive)
CCOC(=O)c1ccc(NC(=O)CC2Nc3ccccc3NC2=O)cc1 (stereo not drawn) | 62% (inactive)
COc1cccc(CNC(=O)Cc2c(C(=O)O)c(C)cn2C)c1 | 0% (active)
COc1cc2ccccc2cc1C(=O)Nc1ccc2oc(-c3ccc(F)cc3Cl)nc2c1 | 69% (inactive)
COc1ccc(S(=O)(=O)N(C)Cc2nc(-c3cccc(C)c3)no2)cc1 | 74% (inactive)
Cc1ccc(-c2nnc(SCc3ccccc3C)o2)cc1 | -4% (active)
COC(=O)c1sccc1S(=O)(=O)N(CC(=O)Nc1ccc(C)c(F)c1)c1ccc(C)c(C)c1 | -1% (active)
COc1cc(/C=C(\C#N)c2nc3ccccc3[nH]2)ccc1OCc1cccc(C(F)(F)F)c1 | 66% (inactive)

Structure (SMILES) | survival
Cc1ccccc1NC(=O)c1c(NC(=O)c2ccncc2)sc2c1CCC(C(C)(C)C)C2 (stereo not drawn) | 91% (inactive)
CCCOc1ccc(C2C(=O)N(C3CCC(C)CC3)CC(=O)N2CCC2=CCCCC2)cc1OC (stereo not drawn) | 87% (inactive)
COc1ccc(NC(=O)c2c(NC(=O)c3ccncc3)sc3c2CCC(C(C)(C)C)C3)cc1 (stereo not drawn) | 47% (inactive)
C=CCc1ccccc1OCC(O)CN1CCN(c2ccccc2)CC1 (stereo not drawn) | 54% (inactive)
Cc1cc(C)cc(-n2c(SCC(=O)N3CCCC3)nc3c([nH]c4ccccc43)c2=O)c1 | 69% (inactive)
CCCCNc1nc2c(c(=O)n(Cc3ccc(Cl)c(Cl)c3)c(=O)n2C)n1C | 1% (active)
Cc1cccn2c(=O)cc(CSc3nnc(NC(=O)COc4ccccc4)s3)nc12 | 71% (inactive)
NC(=O)CSc1ncc2c(n1)-c1ccccc1N(Cc1ccccc1)S2(=O)=O | 69% (inactive)
CCN1CCN(CCCNC(=O)c2cc3c(s2)-c2c(C)cccc2OC3)CC1 | 87% (inactive)
COc1ccc(-c2nc3sc(CCNC(=O)C(=O)Nc4cc(C)cc(C)c4)c(C)n3n2)cc1 | 89% (inactive)
Cc1ccccc1-c1nnc(SCC(=O)N2CCCc3ccccc32)o1 | 15% (active)
Cc1ccc2c(c1)-c1nc(-c3ccccc3)cc(-c3ccccc3)c1CO2 | 79% (inactive)
Cc1nn(C)c2c1c(C(F)(F)F)cc(=O)n2CC(=O)N1CCCCC1 | 67% (inactive)
CCc1ccc(C(=O)c2cn(CC(=O)Nc3cccc(OC)c3)c3ccc(OC)cc3c2=O)cc1 | 77% (inactive)
Cc1ccc(OCCCCn2c(-c3ccc(Cl)cc3)nc3ccccc3c2=O)cc1 | 67% (inactive)
COC(=O)c1ccc(NC(=O)CCCC(=O)OCC(=O)c2ccc(Cl)cc2)cc1 | 87% (inactive)
Cc1c(C(=O)O)oc2c1-c1nn(Cc3ccc(Cl)cc3)cc1CC2 | 77% (inactive)
CCCN(C(=O)CCn1cnc2onc(-c3ccc(F)cc3)c2c1=O)c1ccccc1C | 72% (inactive)
CN1CN2C(=O)N3CN(C)CN4C(=O)N(C1)C2C34 (stereo not drawn) | 110% (inactive)
Cc1ccccc1OCCCCn1c(C2CC(=O)N(c3ccccc3Cl)C2)nc2ccccc21 (stereo not drawn) | 59% (inactive)
Cc1cccc(N2CCN(CCNC(=O)Nc3ccc(Cl)cc3)CC2)c1C | 87% (inactive)
O=C(NCc1cccc(F)c1)c1ccc2nc(CCc3ccccc3)oc2c1 | 71% (inactive)
COc1cccc(C2C=C(c3ccccc3)Nc3c(C(=O)Nc4ccccc4)cnn32)c1OC (stereo not drawn) | 64% (inactive)
CCOc1ccc(C2Nc3c(C)cccc3-c3cc(C)nn32)cc1 (stereo not drawn) | -14% (active)

Structure (SMILES) | survival
Cc1cc(C)c(OCC(=O)Nc2cccc(-c3nc4ncccc4o3)c2)c(Br)c1 | 4% (active)
CCOC(=O)c1cc2c(=O)n3ccccc3nc2n(Cc2ccco2)c1=NC(=O)c1ccccc1OC | 64% (inactive)
O=S(=O)(c1ccc2nc(N3CCN(c4ccccc4)CC3)ccc2c1)N1CCCCC1 | 1% (active)
CCOC(=O)c1[nH]c(C)c(CCC(=O)Nc2c(C)cc(C)cc2C)c1C | 127% (inactive)
CC1=CC(C)(C)Nc2ccc(OC(=O)c3ccco3)cc21 | 125% (inactive)
C#CCn1c(/C=C/c2ccc(Cl)cc2)nc2ccccc21 | 23% (active)
COc1ccc(-c2nc3ccccc3o2)cc1NC(=O)c1ccc(OCC(C)C)cc1 | 55% (inactive)
CCCCN(C)C(=O)C1CCC(Cn2c(=O)[nH]c3ccsc3c2=O)CC1 (stereo not drawn) | -2% (active)
Cc1cc(C)c(NC(=O)CSc2nc3ccccc3nc2N2CCCCC2)c(C)c1 | 38% (inactive)
O=c1c(N2CCN(c3cccc(C(F)(F)F)c3)CC2)csc2ccc(Cl)cc12 | 74% (inactive)
Cc1ccccc1C(=O)NCc1ccc2c(c1)CCN2C(=O)c1ccccc1 | 71% (inactive)
CN(CCCNC(=O)Cn1ncc2c([nH]c3ccccc32)c1=O)Cc1ccccc1 | 73% (inactive)
Cc1cc(C)c(NC(=O)CN2c3ccccc3S(=O)(=O)c3ccccc32)c(C)c1 | 124% (inactive)
CC1CCCN(C(=O)CSc2c3c(nc4cc(Cl)ccc24)CCCC3)C1 (stereo not drawn) | -1% (active)
Cc1cc(OC(C)C(=O)Nc2sc3c(c2C(N)=O)CCCC3)ccc1Cl (stereo not drawn) | 82% (inactive)
COc1nc(-c2ccc(C)cc2)ccc1-c1noc(-c2ccc(C(C)(C)C)cc2)n1 | 32% (inactive)
O=C(CC1COc2ccccc2O1)NCc1ccccc1 (stereo not drawn) | 105% (inactive)
Cc1nc2c(-c3ccc(F)cc3)c(C)nn2c(C)c1CCC(=O)NCc1ccc(Cl)cc1 | 91% (inactive)
CCN(CC)CCCNC(=O)CCCn1ncn2c(cc3occc32)c1=O | 85% (inactive)
CN(CC(=O)NCc1ccc(Cl)cc1)S(=O)(=O)c1ccc2c(c1)c(=O)n(C)c(=O)n2C | 81% (inactive)
Fc1ccc(-c2ccc(NCc3ccccc3)nn2)cc1 | 119% (inactive)
